{"source": "PubChem BioAssay AID1259343", "about": "(VanderVen Lab, College of Veterinary Medicine, Cornell …, 2017)", "note": "The campaign covered roughly 6,200 compounds. About 2,900 (47%) were called active. The set was probably picked from earlier hits. The list shows a part of the results. Values without a mark were called inactive. No stated cut-off is given here; in the data, active means inhibition above about 50%; inactive means the rest."}
{"experiment": "Mycobacterium tuberculosis growth inhibition, primary screen (AID 1259343)", "settings": "inhibition: at 10 µM, stronger effect = higher value; outcome: 10 uM"}
{"smiles": "O=C1C(=Cc2cccs2)CCCC1=Cc1cccs1", "inhibition": "91.6% (active)"}
{"smiles": "CC(NC(=O)CN1CCCCC1)c1ccc(F)cc1F", "note": "(stereo unspecified)", "inhibition": "51.7% (active)"}
{"smiles": "CN(Cc1cccc(O)c1)c1nccc(CCC(F)(F)F)n1", "inhibition": "54.8% (active)"}
{"smiles": "CCc1cc(C(=O)O)c(NC(=O)c2ccccc2C)s1", "inhibition": "18.1%"}
{"smiles": "Cc1nn2c(nc(NC3CCCC3)c3ccccc32)c1Cl", "inhibition": "13.2%"}
{"smiles": "CCCc1cc(=O)[nH]c(-n2nc(C)cc2NC(=O)c2cccc(OC)c2)n1", "inhibition": "99.8% (active)"}
{"smiles": "Fc1ccc(-n2nnc3c(SCc4cccc(F)c4)ncnc32)cc1", "inhibition": "-31.5%"}
{"smiles": "O=S(=O)(c1cccc(Br)c1)N1CCCN(c2ncc(C(F)(F)F)cc2Cl)CC1", "inhibition": "45%"}
{"smiles": "FC(F)(F)c1cnc(NCc2ccc3c(c2)OCCO3)c(Cl)c1", "inhibition": "25.7%"}
{"smiles": "c1cnn(-c2cncc(NCC3CCCCCCC3)n2)c1", "inhibition": "49.9%"}
{"smiles": "O=C(CSc1ccc2nc(-c3ccccc3)cn2n1)c1ccccc1", "inhibition": "65.7% (active)"}
{"smiles": "Clc1ccc2nc(SCc3nnc(C4CCC4)o3)[nH]c2c1", "inhibition": "16.7%"}
{"smiles": "Oc1ccc(Cl)cc1Sc1cc(Cl)ccc1O", "inhibition": "101% (active)"}
{"smiles": "CN(C)C=Nc1nc(-c2ccc3ccccc3c2)cs1", "inhibition": "-25.4%"}
{"smiles": "COc1cccc(OC)c1OCCCOc1ccc(C)cc1Br", "inhibition": "87.8% (active)"}
{"smiles": "COc1ccc(-c2csc(NCc3ccco3)n2)cc1", "inhibition": "70.6% (active)"}
{"smiles": "Cc1ccc2ncn(Cc3nc(-c4ccc(C)c(F)c4)no3)c(=O)c2c1", "inhibition": "-6.02%"}
{"smiles": "CCCCc1ccc(N2C3=[N+](CCCS3)CC2(O)c2ccc(C)cc2)cc1", "note": "(stereo unspecified)", "inhibition": "79.3% (active)"}
{"smiles": "COCc1cc(C(=O)N2Cc3ccccc3N(C)CC2C)no1", "note": "(stereo unspecified)", "inhibition": "-8.57%"}
{"smiles": "FC(F)(F)C1CCCN(c2nsc3ccccc23)C1", "note": "(stereo unspecified)", "inhibition": "101% (active)"}
{"smiles": "CCCC1CCC(c2ccc(C#N)c(=O)[nH]2)CC1", "note": "(stereo unspecified)", "inhibition": "89.8% (active)"}
{"smiles": "O=C(Cc1cnn(-c2ccccc2)c1)NCC1CCCCC1", "inhibition": "45%"}
{"smiles": "Cc1ccc(-c2cc(C(F)F)nc(S(C)(=O)=O)n2)cc1", "inhibition": "90.4% (active)"}
{"smiles": "C=C(NC(=O)C(=C)NC(=O)c1csc(C2=NC3c4csc(n4)C4NC(=O)c5csc(n5)C(C(C)(O)C(C)O)NC(=O)C5CSC(=N5)C(=CC)NC(=O)C(C(C)O)NC(=O)c5csc(n5)C3(CC2)NC(=O)C(C)NC(=O)C(=C)NC(=O)C(C)NC(=O)C(C(C)CC)NC2C=Cc3c(C(C)O)cc(nc3C2O)C(=O)OC4C)n1)C(N)=O", "note": "(stereo unspecified)", "inhibition": "95.4% (active)"}
{"smiles": "Cc1cc(C)c(C)c(C(=O)/C=C/C(=O)O)c1C", "inhibition": "85.5% (active)"}
{"smiles": "Fc1ccccc1-c1cnnc(NCCc2cccc(Cl)c2)n1", "inhibition": "37.3%"}
{"smiles": "COc1ccc2c(=O)c3c(=O)n(-c4ccccc4)c(C4CCCCC4)nc3oc2c1", "inhibition": "-17.1%"}
{"smiles": "CCOC(=O)c1c(C)[nH]c(C(=O)OCC(=O)C23CC4CC(CC(C4)C2)C3)c1C", "inhibition": "-59.8%"}
{"smiles": "C(=C\\c1ccccc1)/CNc1ccc2c(c1)OCCO2", "inhibition": "-42.5%"}
{"smiles": "Cc1[nH]c(=S)sc1CC(=O)Nc1cccc(OCc2ccc(F)cc2)c1", "inhibition": "38.9%"}
{"smiles": "CC(C)(C)OC(=O)N1CCc2cc(NC(=O)C(=O)NC3CC3)ccc21", "inhibition": "74.5% (active)"}
{"smiles": "O=C1N=c2ccc(Br)cc2=C1c1sc(NS(=O)(=O)Cc2ccccc2)nc1O", "inhibition": "16.2%"}
{"smiles": "CC(NC(=O)c1ccc(Br)o1)c1ccc(Cl)s1", "note": "(stereo unspecified)", "inhibition": "-46.6%"}
{"smiles": "CCOC(=O)c1ccc(NC(=O)N2CCN(C(=O)c3cc4ccoc4n3Cc3cccc(OC)c3)CC2C)cc1", "note": "(stereo unspecified)", "inhibition": "85.9% (active)"}
{"smiles": "O=[N+]([O-])c1ccc2nc(C(F)(F)F)[nH]c2c1", "inhibition": "102% (active)"}
{"smiles": "COc1ccc(/C=N\\Nc2nc(-c3ccc4c(c3)OCCO4)cs2)cc1OC", "inhibition": "85.6% (active)"}
{"smiles": "CCC(=O)O[C@H]1CCC2C3CCc4cc(O)ccc4C3CC[C@@]21C", "note": "(stereo partly specified)", "inhibition": "46.7%"}
{"smiles": "COc1cccc(-c2ccc(NC(=O)C3CCCN(C(=O)c4cnsn4)C3)cc2)c1", "note": "(stereo unspecified)", "inhibition": "inactive"}
{"smiles": "CC(C)c1ccccc1OCCOc1cccc2cccnc12", "inhibition": "61.7% (active)"}
{"smiles": "O=C(c1csc(-c2cccnc2)n1)N1CCOC(c2ccc(Cl)cc2)C1", "note": "(stereo unspecified)", "inhibition": "61% (active)"}
{"smiles": "CCCn1ncc(CN2CCOC(c3ccc(Cl)c(Cl)c3)C2)c1C", "note": "(stereo unspecified)", "inhibition": "7.23%"}
{"smiles": "CCN(CC)S(=O)(=O)c1ccc(N=Nc2c(C)nn(-c3ccccc3)c2N)cc1", "inhibition": "25.3%"}
{"smiles": "CCC(Cc1c(I)cc(I)c(N)c1I)C(=O)O", "note": "(stereo unspecified)", "inhibition": "84.2% (active)"}
{"smiles": "CC(C)c1ccc2c(c1)CCC1C(C)(C(N)=O)CCCC21C", "note": "(stereo unspecified)", "inhibition": "64.3% (active)"}
{"smiles": "O=C1C2=C(Nc3ccccc3SC2c2cccs2)c2ccccc21", "note": "(stereo unspecified)", "inhibition": "21.4%"}
{"smiles": "OCC1(CCc2ccccc2)CCCN(c2ncnc3sccc23)C1", "note": "(stereo unspecified)", "inhibition": "22.8%"}
{"smiles": "Cc1cc(C)c(OCC(=O)NS(=O)(=O)c2c(C)noc2C)c(C)c1", "inhibition": "44%"}
{"smiles": "CCCC(C)NC(=O)CSc1nnc(Nc2ccc(CC)cc2)s1", "note": "(stereo unspecified)", "inhibition": "84.9% (active)"}
{"smiles": "S=C(NN=Cc1cccs1)NC1CCCCC1", "inhibition": "87.5% (active)"}
{"smiles": "C=C(C)COc1cccc(C(=O)NCc2noc(C3CCCC3)n2)c1", "inhibition": "38.4%"}
{"smiles": "COc1ccccc1-c1cc(C(=O)O)nc2cc(-c3ccc(Cl)cc3)nn12", "inhibition": "43.3%"}
{"smiles": "Cc1ccc(S(=O)(=O)c2nnc(-c3ccccc3)s2)cc1", "inhibition": "58.3% (active)"}
{"smiles": "CCCSc1nnc(NCc2ccc(OC)cc2)s1", "inhibition": "33.5%"}
{"smiles": "Clc1ccc(CSc2nnc(-c3ccco3)o2)cc1Cl", "inhibition": "88% (active)"}
{"smiles": "CCC(=O)NC(=S)Nc1ccc(C(=O)NC(C)(C)C)cc1", "inhibition": "37.3%"}
{"smiles": "CO[C@H]1C=CO[C@@]2(C)Oc3c(C)c(O)c4c(O)c(c5c(nc6cc(C)ccn65)c4c3C2=O)NC(=O)C(C)=CC=C[C@H](C)[C@H](O)[C@@H](C)[C@@H](O)[C@@H](C)[C@H](OC(C)=O)[C@@H]1C", "inhibition": "98.5% (active)"}
{"smiles": "Fc1c(F)c(F)c(NN=Cc2ccc3c(c2)OCO3)c(F)c1F", "inhibition": "89.5% (active)"}
{"smiles": "NC(=O)c1csc(C(=O)NC2CC2c2cccc(Cl)c2)c1", "note": "(stereo unspecified)", "inhibition": "27.2%"}
{"smiles": "Cc1cc(=O)[nH]c(-n2nc(C3CC3)cc2NC(=O)C(C)(C)Oc2ccc(Cl)cc2)n1", "inhibition": "98.2% (active)"}
{"smiles": "COc1ccccc1C(=O)Nc1nnc(CC(C)C)s1", "inhibition": "21.6%"}
{"smiles": "CC(=NNc1nc2ccccc2s1)c1cc2ccccc2o1", "inhibition": "3.87%"}
{"smiles": "O=S(=O)(NCC1CCC(c2ccccc2)CC1)C1CCOCC1", "note": "(stereo unspecified)", "inhibition": "-0.68%"}
{"smiles": "CC(C)(C)C(=O)NC(=S)NCCc1ccccc1", "inhibition": "58.1% (active)"}
{"smiles": "Cc1ccccc1OCC(=O)N1CCOC(COc2cccc(C(F)(F)F)c2)C1", "note": "(stereo unspecified)", "inhibition": "6.21%"}
{"smiles": "Cc1ccc(NC2=CC(=O)c3sc(C)nc3C2=O)cc1", "inhibition": "99.8% (active)"}
{"smiles": "CCOC(=O)C1CCN(C2CCN(c3nncc(-c4ccccc4)n3)CC2)CC1", "inhibition": "-15.5%"}
